What all share (experiment): glycan array binding signal (z-score within array); higher = stronger binding
What all share (conditions): glycan notation: IUPAC condensed, linker removed

One experiment deals with Fuc(a1-2)Gal(b1-4)Glc. In a few lines:
(§1)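 Glycan array data were curated from 3228 arrays in the Consortium for Functional Glycomics database and kept only where the protein sequence was available. Glycan names were converted to IUPAC-condensed notation, and columns mapping to the same glycan were averaged. The binding signal is a within-array Z-score, averaged across arrays of the same protein sequence at different concentrations or buffers and across linkers. Negative Z-scores can be read as non-binding.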

The target in another experiment is Fuc(a1-2)Gal(b1-4)GlcNAc. In a few lines:
as §1

In experiment [1] the target is Fuc(a1-2)Gal(b1-4)GlcNAc(b1-3)Gal(b1-4)GlcNAc(b1-3)Gal(b1-4)GlcNAc. In a few lines:
as §1

A further experiment concerns the target Fuc(a1-3)GlcNAc. The essentials:
as §1

Experiment [2] deals with Gal(a1-3)Gal(b1-4)[Fuc(a1-3)]GlcNAc. In a few lines: as §1
The target of experiment [3] is Gal(b1-3)[Neu5Ac(a2-6)]GlcNAc(b1-4)Gal(b1-4)Glc. The essentials:
as §1

A further experiment concerns the target Gal(b1-4)Glc6S. The essentials: as §1
Another experiment has as its target Gal3S(b1-3)GalNAc. In a few lines:
as §1

A further experiment concerns the target Gal4S(b1-4)GlcNAc. The essentials: as §1
The next experiment concerns the target Gal6S(b1-4)Glc. In a few lines:
as §1

In the next experiment the target is GalNAc(a1-3)Gal. In a few lines: as §1
The target in experiment [4] is Neu5Ac(a2-3)Gal(b1-3)[Fuc(a1-4)]GlcNAc. The essentials:
as §1

Experiment [5] addresses Neu5Ac(a2-3)Gal(b1-4)GlcNAc. The essentials: as §1
Experiment [6] deals with Neu5Ac(a2-3)Gal(b1-4)[Fuc(a1-3)]GlcNAc(b1-3)Gal(b1-4)[Fuc(a1-3)]GlcNAc(b1-3)Gal(b1-4)[Fuc(a1-3)]GlcNAc. The essentials:
as §1

For experiment [7], the target named is Neu5Ac(a2-8)Neu5Ac(a2-8)Neu5Ac(a2-3)Gal(b1-4)Glc. The essentials: as §1
The target in experiment [8] is Neu5Gc(a2-3)Gal(b1-3)[Fuc(a1-4)]GlcNAc. In a few lines: as §1
The target of experiment [9] is Neu5Gc(a2-3)Gal(b1-4)GlcNAc. In a few lines: as §1
Experiment [10] concerns the target Neu5Gc(a2-6)Gal(b1-4)GlcNAc. The essentials:
as §1

For experiment [11], the target named is Fuc(a1-2)Gal(b1-4)GlcNAc(b1-3)Gal(b1-4)GlcNAc. The essentials: as §1
Experiment [12] addresses Fuc(a1-2)Gal(b1-4)[Fuc(a1-3)]GlcNAc. The essentials:
as §1

Experiment [13] deals with Fuc(a1-2)[GalNAc(a1-3)]Gal(b1-4)[Fuc(a1-3)]GlcNAc. In a few lines: as §1
Experiment [14] has as its target Fuc(a1-3)[Gal(b1-4)]GlcNAc(b1-4)Gal(b1-4)[Fuc(a1-3)]GlcNAc(b1-4)Gal(b1-4)[Fuc(a1-3)]GlcNAc. In a few lines:
as §1

A further experiment addresses Gal(a1-3)GalNAc. The essentials: as §1
The target in experiment [15] is Gal(b1-3)GlcNAc(b1-3)Gal(b1-4)Glc. In a few lines: as §1
Experiment [16] addresses Gal(b1-3)GlcNAc(b1-3)Gal(b1-4)GlcNAc. The essentials: as §1
In experiment [17] the target is Gal(b1-3)[Fuc(a1-4)]GlcNAc(b1-3)Gal(b1-4)[Fuc(a1-3)]GlcNAc. The essentials:
as §1

Experiment [18] deals with Gal(b1-3)[Neu5Ac(a2-6)]GalNAc. The essentials:
as §1

Experiment [19] has as its target Gal(b1-3)[Neu5Ac(a2-6)]GlcNAc(b1-6)Gal(b1-4)Glc. The essentials:
as §1

A further experiment addresses Gal(b1-4)GlcNAc. The essentials:
as §1

The target in experiment [20] is Gal(b1-4)GlcNAc(b1-3)[Gal(b1-4)GlcNAc(b1-6)]GalNAc. The essentials: as §1
The target in another experiment is Gal3S(b1-3)GlcNAc. In a few lines: as §1
For another experiment, the target named is Gal3S6S(b1-4)GlcNAc. In a few lines:
as §1

The target of experiment [21] is GlcNAc(b1-3)Gal(b1-3)GalNAc. In a few lines:
as §1

The target in experiment [22] is GlcNAc(b1-3)[GlcNAc(b1-6)]GlcNAc(b1-4)GlcNAc. The essentials:
as §1

The target in experiment [23] is Neu5Ac(a2-3)Gal(b1-3)GalNAc. In a few lines:
as §1

The target of experiment [24] is Neu5Ac(a2-3)Gal(b1-3)GalNAc(b1-3)Gal(b1-4)GlcNAc. The essentials:
as §1

In experiment [25] the target is Neu5Ac(a2-3)Gal(b1-3)[Fuc(a1-4)]GlcNAc(b1-3)Gal(b1-4)[Fuc(a1-3)]GlcNAc. In a few lines: as §1
For experiment [26], the target named is Neu5Ac(a2-3)Gal6S(b1-4)[Fuc(a1-3)]GlcNAc. The essentials:
as §1

Experiment [27] has as its target Neu5Ac(a2-3)[GalNAc(b1-4)]Gal(b1-4)Glc. In a few lines:
as §1

The target of a further experiment is Neu5Ac(a2-8)Neu5Ac. In a few lines:
as §1

Only a selection was taken, and the strongest signals are over-represented in it overall.

B1: RegIIIbeta (Mus musculus), P35230 (protein)
chain: MLPPTACSVMSWMLLSCLMLLSQVQGEDSLKNIPSARISCPKGSQAYGSYCYALFQIPQTWFDAELACQKRPGGHLVSVLNSAEASFLSSMVKRTGNSYQYTWIGLHDPTLGAEPNGGGWEWSNNDVMNYFNWERNPSTALDRAFCGSLSRASGFLKWRDMTCEVKLPYVCKFTG
With B1, the “glycan array binding signal (z-score)” value with Fuc(a1-2)Gal(b1-4)Glc is -0.114; with Fuc(a1-2)Gal(b1-4)GlcNAc, -0.116; in experiment [1], 0.15; in the experiment with Fuc(a1-3)GlcNAc it was -0.114; in experiment [2], -0.098; in experiment [3], -0.105. Further, the “glycan array binding signal (z-score)” value was -0.119 in the experiment with Gal(b1-4)Glc6S; -0.124 with Gal3S(b1-3)GalNAc; 0.188 in the experiment with Gal4S(b1-4)GlcNAc; -0.116 in the experiment with Gal6S(b1-4)Glc; -0.109 with GalNAc(a1-3)Gal; -0.103 in experiment [4]. Also, the “glycan array binding signal (z-score)” value in experiment [5] is -0.071; in experiment [6], 0.086; in experiment [7], -0.118; in experiment [8], 0.106; in [9], -0.116; in experiment [10], -0.122.

B2: CTMLA2 (Anopheles gambiae), Q7Q7F8 (protein)
chain: MNLMITILIAVITVVRGDLSVPKTVDDILQQNPCLCPCKPFEEKEYFIPISRTSDWFGAVAYCHSVGMELAEVLNEDEARAMGEVIAEEESDSDDEFYWIGANDLGVQGTYRWALAGRPVLYSQWAAGEPNHARGENGQQPAERCVAVAMDKYEWNDFQCTQQKPFICQQFRKH
Regarding B2, the “glycan array binding signal (z-score)” value with Fuc(a1-2)Gal(b1-4)Glc was 0.14; in [11], -0.253; in [12], -0.269; in experiment [13], 0.192; in experiment [14], -0.011; with Gal(a1-3)GalNAc, 0.077. Further, the “glycan array binding signal (z-score)” value in [15] is 4.14; in [16] it was -0.58; in experiment [17] it was -0.224; in experiment [18] it was -0.277; in experiment [19], -0.49; in the experiment with Gal(b1-4)GlcNAc, -0.338. In addition, the “glycan array binding signal (z-score)” value is 0.036 in experiment [20]; 1.6 with Gal3S(b1-3)GlcNAc; 1.36 with Gal3S6S(b1-4)GlcNAc; 1.18 in experiment [21]; 0.928 in [22]; -0.51 in [23]. The “glycan array binding signal (z-score)” value is 0.102 in experiment [24]; -0.129 in [25]; -0.274 in [26]; -0.435 in [27]; -0.246 in the experiment with Neu5Ac(a2-8)Neu5Ac.

The record behind these values is the supplement of paper PMC8728848.
